Rows were chosen to be rich in hits. Some 1.7% of all compounds tested hit in one or more screens of this group.
ALOX12 inh: ALOX12 (human) lipoxygenase inhibition; P18054; purified 12hLO, xylenol orange hydroperoxide absorbance; Potency, µM (highest dose often 108 µM), for inactives: at the highest dose activity change, negative = inhibition, most hits filed as inhibitors; actives 1.1% (n = 580,000); AID 1671190; also: % is scaled to controls: 0 for no effect and ±100 for the full control effect
Target sequence (P18054 whole entry, looked up): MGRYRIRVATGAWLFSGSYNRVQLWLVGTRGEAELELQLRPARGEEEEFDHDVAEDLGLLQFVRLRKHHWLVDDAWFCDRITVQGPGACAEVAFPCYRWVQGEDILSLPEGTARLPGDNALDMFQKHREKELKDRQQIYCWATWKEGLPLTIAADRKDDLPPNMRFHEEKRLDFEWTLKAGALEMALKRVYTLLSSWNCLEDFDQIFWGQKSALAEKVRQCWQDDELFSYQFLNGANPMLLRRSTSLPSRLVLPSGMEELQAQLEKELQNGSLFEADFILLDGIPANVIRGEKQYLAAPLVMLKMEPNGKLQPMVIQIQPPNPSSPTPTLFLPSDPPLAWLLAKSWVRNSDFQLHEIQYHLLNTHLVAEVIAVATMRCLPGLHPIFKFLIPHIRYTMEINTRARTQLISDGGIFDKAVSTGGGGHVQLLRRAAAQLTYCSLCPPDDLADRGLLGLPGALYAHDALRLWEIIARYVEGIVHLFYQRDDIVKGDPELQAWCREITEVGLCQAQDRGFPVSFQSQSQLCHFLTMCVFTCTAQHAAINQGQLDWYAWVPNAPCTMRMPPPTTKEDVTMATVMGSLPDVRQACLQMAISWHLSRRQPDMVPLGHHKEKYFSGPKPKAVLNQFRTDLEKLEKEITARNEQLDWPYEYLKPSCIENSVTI
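Purified human 12hLO at 150 nM in 25 mM Hepes, 0.01% Triton X-100, pH 7.0, preincubated 15 min at room temperature with compound. Reaction started with 40 uM arachidonic acid, 30 min at room temperature. Hydroperoxide measured by Fe-xylenol orange, 573/405 nm absorbance ratio.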
TrxR1 substrate: is turned over as a substrate by rat TrxR1; actives 0.01% (n = 390,000); purified TrxR1 substrate turnover, NADPH consumption readout; Potency, µM (highest dose often 114 µM), without a hit: at the top dose activity change, negative = substrate turnover; AID 588456; also: % is scaled to controls: 0 for no effect and ±100 for the full control effect; nearly all actives have a fitted effect of over 50% in size
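Rat TrxR1, dispensed at 90 nM, was prereduced with 400 uM NADPH (final) for 5 min at ~22 deg C, then incubated with compound 15 min before 400 uM selenite. A first-read NADPH fluorescence drop versus no-compound background flagged substrates.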
rTrxR1 inhibitor: blocks rat thioredoxin reductase 1; actives 1% (n = 390,000); O89049; Potency, µM (titrated, usually from 114 µM), for the others: at the highest dose activity change, negative = inhibition, hits mostly inhibitors; recombinant rTrxR1, NADPH fluorescence consumption, selenite substrate; AID 588453; also: % is scaled to controls: 0 for no effect and ±100 for the full control effect; nearly all actives have a fitted effect of over 65% in size
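Rat TrxR1 (90 nM in the dispensed reagent) was pre-reduced with 400 uM NADPH for 5 min at room temperature, then incubated with compound for 15 min. After 400 uM selenite was added, NADPH fluorescence (Ex 340/Em 450 nm) was followed for 8 min.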
Apoferritin bind: binds horse apoferritin like a general anesthetic | apoferritin/1-aminoanthracene competitive binding, fluorescence | Potency, µM (doses to about 77.5 µM), without a hit: at the top dose activity change, negative = displacement, most hits filed as inhibitors | AID 485281 | actives 0.074% (n = 350,000); also: % is scaled to controls: 0 for no effect and ±100 for the full control effect; nearly all actives have a fitted effect of over 20% in size
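10 uM apoferritin + 50% sat. 1-AMA, PBS; cpd 10 min RT; Ex380/Em535 endpoint; normalized to free probe vs complex; 4-param Hill fit; propofol titration as pos. ctrl.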
IDH1 R132H inh: blocks human mutant IDH1 R132H enzyme. O75874. IDH1-R132H enzyme, NADPH consumption, diaphorase/resazurin fluorescence. Potency, µM (doses to about 76.6 µM), without a hit: at the highest dose activity change, negative = inhibition, most hits filed as inhibitors. actives 0.093% (n = 390,000). AID 602179; also: % is scaled to controls: 0 for no effect and ±100 for the full control effect; nearly all actives have a fitted effect of over 65% in size
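IDH1-R132H (0.5 ug/mL dispensed) in pH 7.5 Tris buffer was preincubated 30 min with compound, then given a substrate mix of 0.016 mM NADPH and 2 mM alpha-KG for 80 min at room temperature; remaining NADPH was read by diaphorase/resazurin fluorescence.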
Glioma ERSR ind: induces the endoplasmic reticulum stress response in human glioma cells; AID 602332; U87-MG GRP78 promoter luciferase reporter, 16 h; Potency, µM, for inactives: top-dose activation, actives largely listed as activators; actives 0.02% (n = 420,000); also: series mostly up to about 76 µM; % of control where 0% means no effect; nearly all actives have a fitted effect of over 35% in size
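Stably transfected U87-MG human glioma cells carrying a GRP78-based luminescent sensor were seeded at 1000 cells/well, pin-dosed with compounds and incubated 16 h. Luciferase reagent was then added, and end-point luminescence was read after 10 min at room temperature.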
* hit, by the source's call; i = inactive; ? = inconclusive; nt = not tested or not shown; [ ] = another dose, or the depositor's remark. Calls follow the shape of the dose curve; as a rule, active = well fitted curve in the direction sought with a large enough effect; inconclusive = small, poorly fitted or top-dose-only effect, or another doubt; inactive = no such curve, though single readings can be large; an effect the other way counts as inactive or inconclusive. Potency is read from the fitted curve at half-maximal effect.

SMILES | ALOX12 inh | TrxR1 substrate | rTrxR1 inhibitor | Apoferritin bind | IDH1 R132H inh | Glioma ERSR ind
COc1ccc(S(=O)(=O)NCC(c2ccco2)S(=O)(=O)c2ccc(C)cc2)cc1C (centres undefined) | 4% | 1%[57.1 µM] | 11µM* | -2% | 7% | -2%
CC(C)c1cccc(OCCN2CCCC2)c1 | 0.63µM* | 2% | 21% | -3% | 11% | -1%
CNC(=S)N/N=C/c1ccc(SC)cc1 | 14µM* | nt | nt | nt | nt | nt
CC(C)Cc1nc(S(=O)(=O)c2ccc(Cl)cc2)c(N2CCOCC2)o1 | nt | 2% | 8.9µM* | 88% | 2% | -2%
CN(C)c1ccc(CN2CCC3(CC2)COc2ccccc2C(=O)N3)cc1 | 40µM* | nt | nt | nt | nt | nt
CC(=O)N1CN(CCCn2ccnc2)Cc2c1sc1c2CCCC1 | 25% | 6%[57.1 µM] | 9%[57.1 µM] | -18% | 2% | 2%
CCN(CC)C(=S)SC/C(=N/Nc1ccc(Br)cc1)c1ccccc1 | 7.9µM* | nt | nt | nt | nt | nt
Cc1cc(NC(=O)CN2C(=O)NC(c3ccc(Cl)cc3)C3=C2COC3=O)ccc1Br (centres undefined) | 8.9µM* | nt | nt | nt | nt | nt
COC(=O)C1=C(C)N(Cc2ccc(Br)cc2)C(=S)NC1c1ccc(F)cc1 (centres undefined) | 40µM* | nt | nt | nt | nt | nt
Cc1nn(C(=O)CCC(=O)N2CCCC(c3nc(C4CCOCC4)no3)C2)c2ccccc12 (centres undefined) | 33% | nt | nt | nt | nt | nt
O=C(NC1CCCCCC1)c1ccc2c(c1)CC(=O)N2Cc1ccc(F)cc1 | -16% | nt | nt | nt | nt | nt
Cn1c(=O)n(Cc2ccccc2)c(=O)c2c1nc1n2CCCN1Cc1ccccc1 | 0% | 6%[57.1 µM] | 19%[57.1 µM] | 2% | 2% | -4%
COc1ccc(-c2c(C(F)(F)F)oc3cc(OS(C)(=O)=O)ccc3c2=O)cc1OC | -7% | nt | nt | nt | nt | nt
CCOC(=O)c1nn(-c2ccc(C)cc2)c(=O)c2c(N)scc12 | 25µM* | -16% | 4% | -8% | 0% | -3%
Cc1cccn2c(=O)c3cc(C#N)c(=NC(=O)c4ccccc4)n(Cc4ccco4)c3nc12 | 7.1µM* | 70% | 50µM* | nt | -1% | 0%
CC1=NN(c2ccccc2)C(=O)C1=Cc1ccccc1 | ? | nt | nt | nt | -11% | -4%
COc1ccc(-c2ccc(CCC(=O)O)o2)cc1 | ? | 12%[57.1 µM] | 18µM* | -3% | 0% | -11%
CC(C)c1ccc(CCNC(=S)Nc2ccc(Cl)cc2Cl)cc1 | 14µM* | nt | nt | nt | nt | nt
COc1ccc2c(C)c(CC(=O)N3CCCC3)c(=O)oc2c1 | 11% | nt | nt | nt | nt | nt
Cc1ccc2c(Cl)c(Cc3ccccc3)c(=S)[nH]c2n1 | 32µM* | 2% | -12% | nt | -2% | 0%
COc1cc(C(=O)/C=C/c2cc(Br)c(O)c(OC)c2)ccc1OCC(=O)O | 10µM* | nt | nt | nt | nt | nt
COc1cccc(CNc2ncc(-c3ccc(Br)cc3)n2C)c1 | 8.9µM* | 2%[57.1 µM] | 22%[57.1 µM] | 9% | 20% | -4%
N=C1/C(=C\c2ccc(-c3cccc(C(=O)O)c3)o2)C(=O)N=C2SC=C(c3ccccc3)N12 | 40µM* | -2% | -9% | ? | -2% | 0%
CN(CC1CCOCC1)S(=O)(=O)c1ccc(C(F)(F)F)cc1 | 22% | nt | nt | nt | nt | nt
O=C(C1=C(O)C(=O)N(CC2CCCO2)C1c1ccccc1)c1ccco1 (centres undefined) | -27% | -5% | -6% | -2% | 13% | -1%
SMILES | ALOX12 inh | TrxR1 substrate | rTrxR1 inhibitor | Apoferritin bind | IDH1 R132H inh | Glioma ERSR ind
S=c1[nH]cnc2scc(-c3ccc(Br)cc3)c12 | -12% | 6% | -12% | 5% | -6% | -7%
CC(C)CN1C(=O)c2cccn2CC1CNC(=O)c1ccccc1 (centres undefined) | 29% | nt | nt | nt | nt | nt
O=C(CCl)N=c1sccn1Cc1cccc2ccccc12 | -21% | 5% | ? | ? | 8% | -14%
COC(=O)CNC(=O)c1cc(-c2ccccn2)nc2ccccc12 | -12% | nt | nt | nt | nt | nt
CCn1c2ccccc2c2cc(CN3CCN(Cc4ccccc4C)CC3)ccc21 | -31% | 8% | 11% | -2% | -11% | -5%
Cc1ccc(CSC2=Nc3ccccc3C3=NC(CCC(=O)NCc4cccs4)C(=O)N23)cc1 (centres undefined) | -4% | 4%[57.1 µM] | -3%[57.1 µM] | ? | 15% | -1%
COc1ccc(C(=O)Oc2cc(/C=N/NC(N)=S)ccc2OC)cc1 | 32µM* | -2% | 9% | -11% | -8% | -5%
CN1CCN(C(c2ccc(Br)cc2)c2cc(Cl)c3cccnc3c2O)CC1 (centres undefined) | 10µM* | 4% | 8.9µM* | -19% | 3% | -17%
O=[N+]([O-])c1ccc2c(c1)Cc1cc(F)ccc1-2 | 7% | -3% | 19% | nt | -3% | -2%
CC(C)OC(=O)CC(=O)c1sc2nc3c(cc2c1N)CN(C)CC3 | nt | -1%[57.1 µM] | 20µM* | -8% | 7% | -8%
O=C(c1cccc(Cl)c1)N1CCC(n2cc(-c3nc(-c4ccccc4)no3)nn2)C1 (centres undefined) | -7% | nt | nt | nt | nt | nt
O=C1/C(=C/c2ccncc2)SC(=S)N1Cc1ccccc1 | ? | -2%[57.1 µM] | -16%[57.1 µM] | -11% | ? | ?
COc1ccc(NC(=O)Cc2ccccc2)c2cccnc12 | -30% | nt | nt | nt | nt | nt
CCCCC1(Br)C(=O)N(c2ccccc2)N(c2ccccc2)C1=O | -42% | -3% | 28µM* | nt | 9% | -3%
Cc1cc(SC#N)cc(C)c1NC(=O)CCl | -9% | -7% | 50µM* | 6% | 0% | -15%
CCN1CCN(C(c2cccc(F)c2)c2c(O)cc(C)n(CCOC)c2=O)CC1 (centres undefined) | 0% | -3%[57.1 µM] | 11µM* | 53% | -2% | -4%
O=C(c1ccc(=O)[nH]c1)N(c1ccccc1)C(CCc1ccccc1)c1nc2ccccc2[nH]1 (centres undefined) | -15% | nt | nt | nt | nt | 1%
CN(C)/C=C/C(=O)c1cnc(-c2ccc(Cl)cc2)s1 | 32µM* | 4% | 11%[57.1 µM] | -8% | -1% | 1%
COc1cccc(OCCn2cc(C(C)=O)c3ccccc32)c1 | 25µM* | 7%[57.1 µM] | 10%[57.1 µM] | -11% | 9% | -3%
CCNC(=O)CN1C(=O)CN(C(=O)NCc2ccccc2)c2ccccc21 | -4% | nt | nt | nt | nt | nt
O=C(CSc1nc2ccccc2c(=O)[nH]1)c1ccc(O)cc1O | -19% | -8% | 4% | -12% | 1% | 3%
Cc1nnc(SCc2ccc(Cl)c(Cl)c2)s1 | -8% | -5% | 0% | ? | 1% | 8%
COc1ccccc1-c1cc(C(F)(F)F)nc(N2CCCC2)n1 | 0% | 5% | -2% | -6% | 2% | 0%
CCc1nnc(NC(=O)c2cc(C)nc3ccccc23)s1 | -12% | 6%[57.1 µM] | 23%[57.1 µM] | -8% | 3% | -7%
CC(=O)c1cccc(-n2c(CCC(=O)O)ccc2-c2ccccc2)c1 | -12% | 2% | 50µM* | 0% | 8% | 6%
CCOC(=O)c1sc2cccc(F)c2c1S(=O)(=O)Nc1cc(OC)ccc1OC | -4% | nt | nt | nt | nt | nt
